# Measured values as given in PubChem BioAssay AID1347076 (National Center for Advancing Translational Sciences (NCATS), 2019).
# Screen size: about 400,000 compounds; about 13,000 (3.2%) were called active. Roughly 18% stayed inconclusive and do not appear here. Calls come from the whole dose curve; as a rule, active = well fitted cell-killing curve with a large enough effect; inconclusive = small, poorly fitted or top-dose-only effect, or effect the other way; inactive = flat fitted curve, though single readings scatter. The entries come from a sample that favours actives as a whole. Where a call stands in place of a potency, no number is given.
# Assay: qHTS assay for MDR1-selective chemotherapeutics: Primary screen using the drug-selected MDR subline cells KB-V1; note: nearly all actives have a fitted effect of over 60% in size
# Conditions: KB-V1 MDR cells viability, CellTiter-Glo, 72 h; series mostly up to 46.1 µM
# In short: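 In this primary screen, KB-V1 cells overexpressing P-gp are incubated with library compounds (lowest to highest concentration) for 72 h at 37 degrees C before a luminescent ATP viability read.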
# Potency is the fitted concentration of half-maximal effect.
row,Structure (SMILES),Potency
1,CCOC(=O)N1CCN(C(=O)CN(c2ccc(C)c(C)c2)S(=O)(=O)c2ccccc2)CC1,1.16 µM (active)
2,COc1ccccc1OCCOc1ccc(/C=N/n2cnnc2)cc1,inactive
3,COc1ccccc1N1CCN(C(=O)C2CCN(S(=O)(=O)c3c(C)noc3/C=C/c3ccc(C)cc3)CC2)CC1,inactive
4,Brc1ccc(-c2noc(-c3ccccc3)n2)o1,inactive
5,CC(=O)Nc1cccc(-c2cc3nc(NCc4cccnc4)n(C)c(=O)c3s2)c1,inactive
6,Cc1ccc(-c2c(N)nc3ncccn23)cc1,inactive
7,O=C(Nc1ccc(Br)cn1)c1ccc([N+](=O)[O-])o1,inactive
8,O=C1c2ccccc2C(=O)N1CCCc1nc(-c2ccccc2)no1,18.4 µM (active)
9,O=C(NCCN1CCOCC1)C1CCN(S(=O)(=O)c2ccccc2)CC1,inactive
10,O=C(CSc1oc(-c2ccccc2)nc1S(=O)(=O)c1ccc(Br)cc1)NC1CCCCC1,inactive
11,O=C(/C=C/[C@H]1O[C@@H](n2ccc(=O)[nH]c2=O)[C@H](O)[C@@H]1O)NCc1ccccn1,inactive
12,CC(C)(C)c1ccc(S(=O)(=O)NC(=O)C2(C)CCN2C(=O)CC2CC2)cc1 (stereo not drawn),inactive
13,COc1ccccc1-n1c(SCC(=O)Nc2ccc(Cl)cc2)nc(O)c(Cc2ccccc2)c1=O,inactive
14,Cc1sc2ccccc2c1CNC[C@H]1O[C@@H](n2ccc(=O)[nH]c2=O)[C@H](O)[C@@H]1O,inactive
15,CCCNC(=O)C1(C)CCCN(Cc2c(C)nn(-c3ccccc3)c2C)C1 (stereo not drawn),inactive
16,CCN(CC)CCN(C(=O)c1ccc(S(=O)(=O)N2CCOCC2)cc1)c1nc2cc3c(cc2s1)OCCO3,inactive
17,COc1c(C)cc(C(O)c2ncc(-c3cccc(C(F)(F)F)c3)[nH]2)cc1C (stereo not drawn),inactive
18,CCNC(=O)C1(C)CCCN(C(=O)c2ccc3ccccc3n2)C1 (stereo not drawn),inactive
19,Cc1cc2nc(-c3ccc(NC(=O)c4cc5ccccc5o4)cc3)oc2cc1C,inactive
20,O=C(CS(=O)(=O)c1cccc2nsnc12)N1CCN(c2cccc(Cl)c2)CC1,inactive
21,COc1ccc([C@H]2N[C@]3(CCCN(Cc4ccco4)C3=O)[C@H]3C(=O)N(C)C(=O)[C@@H]23)cc1,inactive
22,Cc1ccc2nc(CNC(=O)c3ccccc3)[nH]c2c1,inactive
23,CCc1ccc(CNC(=O)C2CCCN(c3nc4ccccc4o3)C2)cc1 (stereo not drawn),14.6 µM (active)
24,CCCCNC(=O)OC1CC2CC1[C@H]1CCCCN1C2=O (stereo partly drawn),inactive
25,Cc1cc2nc(-c3ccc(Cl)cc3)c(Cc3cccc(F)c3)n2c(C)c1Br,inactive
26,CCCCNC(=O)C1CCCN(c2nnc(C)c3c(C)n(-c4ccc(Cl)cc4)nc23)C1 (stereo not drawn),inactive
27,CC(=O)c1ccc(NC(=O)c2cc(-c3cccs3)on2)cc1,inactive
28,Nc1cc(N2CCCCCC2)c2nonc2c1[N+](=O)[O-],8.2 µM (active)
